Test results reported in PubChem BioAssay (NCI).
“And” between values parts separate entries of the source, which are not always exact repeats. Identical values can stand only once. This is part of a sample that, as a whole, favours compounds with a hit. Of some 83,000 tested, about 20% had one in any assay.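 The test compound was applied at a single concentration to cells in 96-well plates for 48 hours, and percent growth was recorded.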 Values without a mark were called inactive. The source made the active and inactive calls. How the source made its calls: active means growth percent below 10; inactive means the rest.

tested on: MDA-MB-468 breast; assay: NCI-60 one-dose screen, 48 h (100 = growth as untreated, 0 = no growth, -100 = all killed); settings: 10 µM unless noted

`Cc1ccc(-c2cn3cc([N+](=O)[O-])ccc3n2)cc1` was tested. Which growth did it give?
Its growth is 56.3%.

How did the growth turn out when `CC(C)N1CCN(c2ccc(OC[C@H]3CO[C@](Cn4cncn4)(c4ccc(Cl)cc4Cl)O3)cc2)CC1` was run?
The growth was 78.9%.

`C[C@]12CC[C@@H]3c4ccc(O)cc4CC[C@H]3[C@@H]1C[C@H](O)[C@@H]2O` was tested. Which growth did it give?
The growth was 87.1%.

For `CC1CN(S(=O)(=O)c2oc(-c3ccc(Cl)cc3)nc2C#N)CC(C)O1` (configuration not stated), which growth is on record?
The growth was 70%.

How did the growth turn out when `COCCOc1ccc2ncc(C#Cc3cncc(C(=O)Nc4ccc(CN5CCN(C)CC5)c(C(F)(F)F)c4)c3)n2n1` was run?
Its growth is 7.9% (active).

How did the growth turn out when `COc1ccc(C(=O)c2cc3c(N)c(C(=O)Nc4cccc(Cl)c4C)sc3nc2C)cc1` was run?
Its growth is -2.98% (active).

Which growth does the source give for `Oc1ccc(Cn2cc3c(c2-c2ccccc2)CCc2cnoc2-3)cc1` here?
The growth was 89.2%.

Which growth does the source give for `COc1ccc2c(c1)/C(=C/c1cc(OC)c(OC)c(OC)c1)C(=O)N2C` here?
The growth was 25.9%.

For `Cc1ccc(C2CC(c3ccc(Nc4nc(NCCO)nc(Nc5ccc(Cl)cc5)n4)cc3)=NN2c2cc(Cl)cc(Cl)c2)cc1` (configuration not stated), which growth is on record?
The growth was 102%.

For `CCOc1cc(/C=N\NC(=O)C[N+](C)(C)C)ccc1O`, which growth is on record?
Its growth is 123%.

`COCCc1ccc(OCC(O)CNC(C)C)cc1` (configuration not stated) was tested. Which growth did it give?
Its growth is 113%.

`CCSc1ncnc2c1ncn2C1OC(CO)C(O)C1O` (configuration not stated) was tested. Which growth did it give?
The growth was 15.8%.

With `C[C@@H]1N=C(c2ccc3ccccc3n2)Nc2nc3ccccn3c2C1=O` as the compound, how does the growth read?
The growth was 107%.

`Cn1cnc2c1c(=O)n(CCC(=O)Nc1ccc(F)cc1)c(=O)n2C` was tested. Which growth did it give?
Its growth is 113%.

`COc1ccc(/C=c2\c(=O)n(-c3ccccc3)c3nn4c(n23)=NNC42CCCCC2)cc1` was tested. Which growth did it give?
Its growth is 110%.

With `CN1C(=O)N(C)C2C1NN=c1s/c(=C\c3ccc(C(F)(F)F)cc3)c(=O)n12` (configuration not stated) as the compound, how does the growth read?
The growth was -2.71% (active).

Which growth does the source give for `CC(C)OC(=O)c1ccc2[nH]c(O)c(C(=Nc3ccc(N(C)C(=O)CN4CCN(C)CC4)cc3)c3ccccc3)c2c1` here?
The growth was -91% (active).

With `COc1ccc(NC(=S)NNc2ccc(-c3ccc(OC)c(OC)c3)nn2)cc1` as the compound, how does the growth read?
Its growth is 109%.

For `Cc1ccc(-n2nnnc2N)c(C)c1`, which growth is on record?
The growth was 115%.

With `COC(=O)c1c(C)nc(C)c2c1C(=O)C(Br)=C(NCc1ccccc1)C2=O` as the compound, how does the growth read?
Its growth is -21.3% (active).

How did the growth turn out when `OCC1OC(n2ccc3c(NO)ncnc32)C(O)C1O` (configuration not stated) was run?
The growth was -88.8% (active).

With `CC(c1ccccc1)N1C(=O)CSC1=S` (configuration not stated) as the compound, how does the growth read?
Its growth is -5.47% (active).

Which growth does the source give for `CC(C)[C@@H]1CC[C@]2(C(=O)NCCCCN=C(N)N)CC[C@]3(C)[C@H](CC[C@@H]4[C@@]5(C)CCC(=O)C(C)(C)[C@@H]5CC[C@]43C)[C@@H]12` here?
Its growth is 10.6%.

For `COc1cc(-c2cc(-c3ccc(C)cc3)nc3nc(N)[nH]c(=O)c23)ccc1Oc1ccnc2cc(Cl)ccc12`, which growth is on record?
The growth was 52.3%.

For `Cc1[nH]n(C(N)=S)c(=O)c1N=Nc1ccc(F)c(Cl)c1`, which growth is on record?
Its growth is 154%.

Which growth does the source give for `NS(=O)(=O)c1cc2c(cc1Cl)NC(C(Cl)Cl)NS2(=O)=O` (configuration not stated) here?
The growth was 101% and 108%.

How did the growth turn out when `CC1=CC(C)(C)NC(=S)N1c1ccc(S(=O)(=O)O)c2cccc(S(=O)(=O)O)c12` was run?
The growth was 107%.
